Shown are actives, neighbours in structure and some others; about 5.9% of the full set was active somewhere.
KB-3-1 cytotox: kills parental KB-3-1 adenocarcinoma cells. KB-3-1 viability, CellTiter-Glo ATP luminescence, 72 h. Potency, µM (doses to about 46.1 µM), actives largely listed as cytotoxic. hit rate 1.4% among 400,000; further: on the % scale 0 is the no-effect control and ±100 the full control effect; nearly all actives have a fitted effect of over 60% in size
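Using CellTiter-Glo luminescence, growth of non-resistant KB-3-1 adenocarcinoma cells is assessed 72 h after pin-tool compound addition at 37 °C. Normalized responses across the concentration series yield fitted curves.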
ATXN viability: reduces viability in counter-screen for ATXN expression inhibitors | S2 cells (HEK-293 line with an ATXN2-luciferase reporter) viability, CellTiter-Fluor protease fluorescence, 24 h | Potency, µM (titrated, usually from 56.7 µM), actives largely listed as cytotoxic | hit rate 0.49% among 400,000 | AID 651635; further: nearly all actives have a fitted effect of over 40% in size
KB-V1 MDR tox: KB-V1 MDR subline cytotoxicity | KB-V1 MDR cells viability, CellTiter-Glo, 72 h | Potency, µM (titrated, usually from 46.1 µM), actives largely listed as cytotoxic | hit rate 3.4% among 400,000 | AID 1347076; further: on the % scale 0 is the no-effect control and ±100 the full control effect; nearly all actives have a fitted effect of over 60% in size
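KB-V1 cells (P-gp-expressing MDR subline of KB-3-1) in phenol-red-free DMEM with 10% FBS were exposed to library compounds over a concentration series for 72 h at 37 degrees C. Viability read by CellTiter-Glo luminescence; concentration-effect curves fitted after normalization.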
TGFb inhibitor: TGF-b pathway inhibition | HepG2 CAGA-GFP TGF-b/SMAD3 reporter, GFP fluorescence, 18 h; TGF-beta stimulated, 500 pg/mL final | Potency, µM (series often up to 46.1 µM), for the others: at the top dose activity, negative = inhibition, hits mostly inhibitors | hit rate 1.2% among 410,000 | AID 588855; further: on the % scale 0 is the no-effect control and ±100 the full control effect; nearly all actives have a fitted effect of over 65% in size
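HEPG2 CAGA-GFP, 1000 cells/well; 2 h settle, 37 C; cpd via pin tool; TGF-b 500 pg/mL final; 18 h, 37 C; GFP imaging ex488/em500-530; %Activity normalised to -TGF-b and +DMSO controls; CRC fit, curve class.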
HepG2 tox: kills HepG2 cells in TGF-b inhibitor counter-screen; HepG2 CAGA-GFP viability, ATP luminescence, 18 h; Potency, µM (series often up to 46.1 µM), for inactives: top-dose activity change, negative = cytotoxicity, actives largely listed as cytotoxic; hit rate 0.76% among 410,000; AID 588856
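CellTiter-Glo luminescence gave cytotoxicity after 18 hours at 37 degrees C. The cells were HepG2 CAGA-GFP in 1% FBS DMEM, stimulated with 500 pg/mL TGF-beta after compound addition. %Activity was normalised to no-cell wells (complete cell-killing) and DMSO (no toxicity), and curves were fitted and classified.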
ATXN2 expr inh: inhibitors of ATXN2 expression | HEK-293 ATXN2-luciferase reporter, luminescence, 24 h | Potency, µM (series often up to 57 µM), for the others: at the highest dose activity change, negative = inhibition, actives largely listed as inhibitors | hit rate 0.72% among 360,000 | AID 1745845; further: on the % scale 0 is the no-effect control and ±100 the full control effect; nearly all actives have a fitted effect of over 55% in size
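qHTS (up to 57 uM final) was run with 24 h compound exposure of reporter cells at 37 °C. Each well was multiplexed: SteadyGlo luminescence measured ATXN2-luciferase expression after a fluorogenic Gly-Phe-AFC viability readout (25 uM final).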
The depositor's hits bear a star; i = inactive; u = inconclusive; x = not tested or not shown; ! = repeats disagree. The call rests on the fitted dose curve; in most records, active means well fitted curve in the direction sought with a large enough effect; inconclusive means small, poorly fitted or top-dose-only effect, or another doubt; inactive means no such curve, though single readings can be large; an effect the other way counts as inactive or inconclusive. Potency means the concentration at half of the fitted maximal effect.

SMILES | KB-3-1 cytotox | ATXN viability | KB-V1 MDR tox | TGFb inhibitor | HepG2 tox | ATXN2 expr inh
Cn1c(SCC2CCCO2)nnc1C1CCN(Cc2ccco2)CC1 (stereo not given) | x | i | x | x | x | x
O=C(c1ccco1)N1CCN(C(=O)N2c3ccccc3Sc3ccccc32)CC1 | 0.52µM* | u | 0.65µM* | u | 2% | -10%
Cc1ccc(N2CCN(C(=O)c3cc(S(=O)(=O)N4CCCCC4)c[nH]3)CC2)c(C)c1 | i | i | i | u | -99% | 12%
O=c1[nH]c(=S)c2ncn(-c3ccccc3)c2[nH]1 | i | i | u | 4% | -17% | 1%
CC(=O)Nc1sc(C)c(C)c1C(=O)OCC(=O)Nc1ccccc1 | i | i | i | -8% | -29% | -18%
O=C(CC1SC(=Nc2ccccc2)N(Cc2ccccn2)C1=O)Nc1ccc(Br)cc1 (stereo not given) | i | u | u | u | -30% | u
O=C(NCC1COc2ccccc2O1)c1ccc(F)c(S(=O)(=O)N2CCOCC2)c1 (stereo not given) | i | i | u | -4% | 1% | -11%
COc1ccccc1C(=O)NC1(C(F)(F)F)C(=O)Nc2c1c(=O)[nH]c(=O)n2CCc1ccccc1 (stereo not given) | i | i | u | 12% | 11% | -4%
Cn1nnnc1Sc1ncnc2scc(-c3ccc[nH]3)c12 | u | u | u | u | -111% | 10µM*
COC(=O)c1cc(Cl)ccc1NCC(N)c1ccccc1 (stereo not given) | i | u | i | u | -73% | u
FC(F)(F)c1nc(-c2cccs2)ncc1-c1nnnn1-c1ccc(Cl)cc1 | u | u | 16µM* | -10% | -28% | 22µM*
CC(=O)NCc1ccc(C(=O)CCl)s1 | u | x | i | u | 11µM* | u
COc1cccc(CN2c3ccc(Br)cc3C(=O)CS2(=O)=O)c1 | i | i | i | 7.9µM* | 1% | -1%
O=C(NCCc1ccccc1)c1cccc([N+](=O)[O-])c1 | i | i | 18µM* | 11% | 1% | 17%
COc1ccc(-n2nc(C(=O)NCC(=O)NCC3CCCO3)c3ccccc3c2=O)cc1Cl (stereo not given) | i | i | 9.2µM* | -2% | 6% | -1%
Cc1ccc2occ(CC(=O)Nc3ccc(S(=O)(=O)N4CCC(C)CC4)cc3)c2c1 | i | u | u | u | -55% | -39%
O=C(CSc1nnc2scc(-c3ccccc3)n12)N1CCN(Cc2ccccc2)CC1 | i | i | 5.8µM* | -8% | -13% | 15%
CCc1ccccc1N1CC(c2nc3ccccc3n2CCCCOc2ccccc2OC)CC1=O (stereo not given) | i | i | i | -11% | -88% | -22%
Cc1ccc2c(=O)n3c(nc2c1)C(Cc1ccccc1)NC(=O)c1cc2ccccc2cc1-3 (stereo not given) | 12µM* | u | u | -12% | -3% | u
COc1cc2c(cc1OC)C(c1cccc(Br)c1)CC(=O)N2 (stereo not given) | i | u | i | -8% | -9% | 5%
CC(NC(=O)c1ccco1)c1nnc2n1CCN(Cc1ccc(N(C)C)cc1)CC2 (stereo not given) | x | i | x | x | x | x
CC(/C=N/n1cnnc1)=C\c1ccccc1 | 5.2µM* | i | 1.8µM* | 6% | -21% | -28%
CC(C)=CCC[C@@](C)(O)[C@H]1CC=C(C)CC1 | x | i | x | x | x | 28%
CC(C)(C)NC(=O)c1ccc2c(c1)N(CC(=O)N1CCN(c3ccc(F)cc3)CC1)C(=O)C(C)(C)O2 | i | i | 3.7µM* | 5% | -2% | 3%
Oc1cc(-c2ccc(N3CCCCC3)nc2)cc2cccnc12 | 5.2µM* | i | u | u | -73% | u
SMILES | KB-3-1 cytotox | ATXN viability | KB-V1 MDR tox | TGFb inhibitor | HepG2 tox | ATXN2 expr inh
O=C(c1ccc(Cl)c(Cl)c1)N1CCC(=O)N(C(COCc2cccc(Cl)c2)Cc2ccccc2)CC1 (stereo not given) | i | u | i | u | -7% | u
CCc1ccc2oc(C(=O)Nc3c(C)n(C)n(-c4ccccc4)c3=O)cc(=O)c2c1 | i | i | i | -7% | 11% | -22%
CC(=O)Nc1ccc(CNc2nc(NC(C)C)nc3cc(-c4ccccc4)sc23)cc1 | u | u | 21µM* | u | -113% | 22µM*
CCOC(=O)C1(N(CC)CC)Sc2cc(C)ccc2NC1=O (stereo not given) | u | i | 10µM* | u | -42% | 63%
CSc1nc(N(C)NC(=O)c2ccc(F)cc2)c2ccccc2n1 | 0.65µM* | u | 1µM* | u | 4% | -14%
CCOC(=O)c1cc(-c2ccccc2)n(CCC(=O)Nc2ccc(Cl)c(C(F)(F)F)c2)c1C | u | x | u | 3.5µM* | 11µM* | x
COc1ccc(C(CNC(=O)C(CCSC)NC(=O)c2ccccc2Cl)N2CCCCC2)cc1 (stereo not given) | i | i | 23µM* | -27% | 3% | -9%
COc1ccc(CN2C(=O)CSCC2(C)C(=O)Nc2ccc3c(c2)OCCO3)cc1 (stereo not given) | i | x | i | x | x | x
COC(=O)c1cccc(Nc2c(-c3ccc(SC)cc3)nc3nc[nH]n23)c1 | i | i | i | 23% | -22% | 7%
c1ccc(-c2sc3ccccc3c2-c2ccc(OCCN3CCCC3)cc2)cc1 | u | u | u | u | 11µM* | 25µM*
CC(C(=O)NC1CCCC1)N(C(=O)c1snc(C(N)=O)c1N)c1ccc2c(c1)OCCO2 (stereo not given) | i | i | 16µM* | -4% | -29% | -11%
Oc1ccccc1-c1nc(N2CCCC2)c2ccccc2n1 | i | i | i | 9% | 3% | 8%
NS(=O)(=O)c1cc2c(cc1Cl)CN(C1CCCCC1)C2=O | x | i | x | x | x | 8%
CC(C)[C@H](NC(=O)OC(C)(C)C)c1cc(C(=O)N2CCOCC2)c(N)s1 | i | x | i | x | x | x
Cc1ccc(CNC(=O)c2c3c(nc4ccccc24)C(=O)N(C2CCCCC2)C3)cc1 | i | x | i | -6% | -21% | x
CCOc1ccc2c(c1)-c1c(ssc1=S)C(C)(C)N2 | i | i | u | -20% | -35% | -26%
Cc1ccc(C)c(S(=O)(=O)N2CCN(C(=O)C3CCN(C(=O)c4ccc(F)cc4)CC3)CC2)c1 | i | i | 7.3µM* | -28% | -2% | 5%
CCn1cc(Cl)c(C(=O)N2N=C3/C(=C/c4cccs4)CCCC3C2c2cccs2)n1 (stereo not given) | u | u | 21µM* | 5% | -2% | -15%
C=CCn1c(NCCc2ccccc2)nc2c1c(=O)n(C)c(=O)n2C | u | i | 9.2µM* | -24% | -42% | u
COc1ccccc1-n1cnc2cc(NC(=O)c3ccco3)ccc21 | u | i | u | u | 8% | 53%
